Hits are enriched below; roughly 27% of the tested compounds scored in any of these assays.
CYP2C9 act: activators of human CYP2C9. P11712. activation factor at 5 µM. recombinant CYP2C9, luciferin-H conversion, luminescence; stronger effect = higher value; factor 1 = untreated enzyme, 0 = blocked. hit rate 1.4% among 96,000;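 active = activation factor of 2 or more for CYP2C9 at a 5 µM dose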
CYP2C19 act: increases human CYP2C19 enzyme activity; P33261; recombinant CYP2C19, luciferin-H EGE luminescence; stronger effect = higher value; 0 = fully inhibited enzyme, 1 = untreated enzyme; activation factor at 5 µM; 96,000 tested, under 10 active;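 active = activation factor of at least 2 at 5 µM in the primary screen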
Cav32 inh: blocks human Cav3.2 T-type calcium channel; O95180; Cav3.2-expressing cells, Fluo-4 calcium fluorescence FDSS; stronger effect = lower value; AID 449739; hit rate 4% among 100,000; B-score at 10 µM;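 active = single-dose well whose peak fluorescence ratio is a statistical outlier from its plate by either plate-standardised score or position-corrected B-score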
CYP2C9 inh: human CYP2C9 inhibition | P11712 | CYP2C9 Supersomes, luciferin-H conversion, luminescence | inhibition, % at 5 µM | hit rate 20% among 96,000 | AID 777;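 active = blocking of liver enzyme CYP2C9 beyond about 50% at 5 µM, limit read from the data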
CYP2C19 inhib: inhibitors of human CYP2C19. hit rate 21% among 96,000. inhibition, % at 5 µM. CYP2C19 Supersomes, luciferin-H EGE luminescence, 30 min;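 active = CYP2C19 inhibition above a set limit at 5 µM in the primary screen, cut at about 50% in these data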
Each line names hits and unclear results; the compound was inactive in the other large screens.

Cc1nn(C(C)(C)C)c(OC(=O)c2cccs2)c1Sc1ccccc1	Cav32 inh -5.2, CYP2C9 inh 65
COc1cccc(C(=O)N(Cc2nc(-c3cccc(C)c3)no2)C(C)C)c1OC	Cav32 inh -5.8, CYP2C9 inh 82, CYP2C19 inhib 74
Cc1cccc(N/C(=N\S(=O)(=O)c2ccccc2)C(F)(F)F)c1	CYP2C9 inh 56.2 (no result: Cav32 inh)
Cc1ccc(CNC(=O)C2CC3Cn4c(nc5cc(Cl)c(Cl)cc54)C3N2C)o1 (configuration not stated)	none (no result: CYP2C9 act, CYP2C19 act, CYP2C9 inh, CYP2C19 inhib)
CCN1CCCC1CNC(=O)Cn1cccc1C(=O)c1ccccc1 (configuration not stated)	none
Cc1ccc(S(=O)(=O)c2nc(-c3ccccc3)oc2NCc2cccnc2)cc1	Cav32 inh -5.27, CYP2C9 inh 72.9, CYP2C19 inhib 77.3
Cc1ccc(-c2noc(CCC(=O)Nc3ccc(C)cn3)n2)cc1	none
COc1cccc(CC(NC(C)=O)C(=O)NC2CCN(S(=O)(=O)c3cccc4ccccc34)CC2)c1 (configuration not stated)	none
Cc1ccc(C)n1NC(=O)c1ccc(O)cc1	none
CN1CCN(C(=O)CCCOc2ccc(Cl)cc2Cl)CC1	CYP2C19 inhib 67
Cc1ccn2cc(CCNS(=O)(=O)c3ccc4c(c3)OCCO4)nc2c1	CYP2C19 inhib 79
COC(C/C=C/[C@H](O)[C@@H](C)OCc1ccccc1)OC	none (no result: CYP2C9 act, CYP2C19 act, CYP2C9 inh, CYP2C19 inhib)
COc1ccc(-n2ncc(S(=O)(=O)c3ccccc3)c2-c2ccc(Cl)cc2)cc1	Cav32 inh -6.7, CYP2C9 inh 72.4
Cc1ccc(C)c(SCC(=O)NCc2ccco2)c1	none
O=C(NCCCN1CCCC1=O)c1ccc(Cl)c(NS(=O)(=O)c2ccc(F)cc2)c1	none
COC(=O)c1ccc(OCC(=O)Nc2nn(-c3ccccc3)nc2C(N)=O)cc1	none
O=C(CSc1nc2ncc(Br)cc2[nH]1)Nc1ccc2c(c1)OCO2	CYP2C9 inh 96.2, CYP2C19 inhib 71.5 (no result: Cav32 inh)
COc1ccc(N(CC(O)CN2C(=O)NC(C)(C)C2=O)S(=O)(=O)c2ccc(C)cc2)cc1 (configuration not stated)	CYP2C9 inh 66, CYP2C19 inhib 61
Cc1ccc2oc3c(c(=O)c2c1)C(c1cccc(Cl)c1)N(CCCN1CCOCC1)C3=O (configuration not stated)	none
O=C(CN1CCN(S(=O)(=O)c2ccccc2)CC1)Nc1cccc(C(F)(F)F)c1	Cav32 inh -7.71
CC(C)CNC(=O)c1cc(-c2ccc(Cl)c(Cl)c2)on1	none
CCNc1nc(Oc2ccc(C(=O)OCC)cc2)nc(SC)n1	none
CCNC(=O)c1oc2c(c1C)C(=O)CC(C)(C)C2	none
CC(C)C1C(C#N)=C(N)SC(N)=C1C#N	CYP2C19 inhib 68
Cn1nc(-c2ccc(Cl)cc2)c2cc(C(=O)NCCN3CCOCC3)sc21	CYP2C9 inh 70.5
NS(=O)(=O)c1cc2c(cc1Cl)NC(C1C[C@H]3C=C[C@@H]1C3)NS2(=O)=O (some centres not stated)	none (no result: CYP2C9 act, CYP2C19 act, CYP2C9 inh, CYP2C19 inhib)
CCCCc1nc(SCC(=O)Nc2cc(C)on2)n[nH]1	CYP2C9 inh 61, CYP2C19 inhib 53
CCC1Oc2ccc(C)cc2N(CC(=O)N(Cc2cccnc2)Cc2ccc(C)o2)C1=O (configuration not stated)	CYP2C9 inh 63, CYP2C19 inhib 72
CC(=O)Nc1cc2c(cc1C(=O)c1ccc(C)cc1)OCCO2	Cav32 inh -5.2
O=C(O)c1ccccc1C(=O)NNc1ccc(F)cc1	none
COc1ccc(-n2ccc(-c3nn(-c4cccc(C(F)(F)F)c4)ccc3=O)n2)cc1	Cav32 inh -4.4, CYP2C9 inh 83, CYP2C19 inhib 82
CCOC(=O)COc1ccc(CCNC(C)=O)cc1	CYP2C9 act 2.1
CCCOC(=O)CSC1=C(C#N)C(c2ccccc2OCC)C(C#N)C(=O)N1 (configuration not stated)	CYP2C9 inh 67
CC(=O)C1=C(O)C(=O)N(c2cc(C(C)(C)C)on2)C1c1ccc(C(C)C)cc1 (configuration not stated)	Cav32 inh -4.2
Cc1c(NC(=O)CSc2ccc(Cl)cc2)cccc1-c1nc2ncccc2o1	CYP2C9 inh 92
CCc1cc(=O)oc2cc(C)c(CN3CCCC(C)C3)c(O)c12 (configuration not stated)	none
CCC(C)CCCCCCCCCCC(=O)O (configuration not stated)	none (no result: CYP2C9 act, CYP2C19 act, CYP2C9 inh, CYP2C19 inhib)
O=C(COc1ccccc1)Nc1sc2c(c1C(=O)NCc1cccnc1)CCCC2	CYP2C9 inh 96
CC(c1ccccc1)C1C(C#N)=C(N)SC(N)=C1C#N (configuration not stated)	Cav32 inh -5, CYP2C19 inhib 93
O=C(c1cccs1)N(Cc1ccco1)c1nc(-c2ccc(F)cc2)cs1	none (no result: CYP2C9 act, CYP2C19 act, CYP2C9 inh, CYP2C19 inhib)
CCC1CCCCN1C(=O)CSc1nnc(-c2ccc3c(c2)OCCO3)o1 (configuration not stated)	CYP2C9 inh 80, CYP2C19 inhib 99 (no result: Cav32 inh)
Cc1ccc(-c2nc(N/N=C/c3ccccc3[N+](=O)[O-])c3ccccc3n2)cc1	none
C=CCn1c(N2C(=O)CC(Cc3ccccc3)C2=O)nc2ccccc21 (configuration not stated)	CYP2C19 inhib 79
CCCn1nnnc1NC(=O)c1cccs1	none
CCOc1ccc(OCc2cccc(C(=O)O)c2)cc1	CYP2C9 inh 98.9, CYP2C19 inhib 100.0
CCOc1ccc(NC(=O)C2CCC(C)(C(=O)O)C2(C)C)cc1 (configuration not stated)	none
CCOC(=O)c1ccccc1NC(=O)Cn1cnc2c1c(=O)n(C)c(=O)n2C	none
COc1ccccc1CNC(=O)C1CCC(CNc2c(N3CCOCC3)c(=O)c2=O)CC1 (configuration not stated)	none
COc1cc2c(cc1OC)C(c1ccccc1O)N(C1CC(=O)N(c3ccccc3)C1=O)CC2 (configuration not stated)	none (no result: Cav32 inh)
Cc1cccc2cc(COC(=O)c3cccnc3)c(=O)[nH]c12	CYP2C19 inhib 52
CCO/N=C(\C)c1c(O)c(CC)c(-c2ccccc2)n(-c2ccccc2)c1=O	Cav32 inh -3.9 (no result: CYP2C9 act, CYP2C19 act, CYP2C9 inh, CYP2C19 inhib)
O=C(N1CCN(c2cccc(Cl)c2)CC1)C1(S(=O)(=O)c2ccc(Cl)cc2)CC1	Cav32 inh -4.73, CYP2C19 inhib 56.7
CCN(CC)S(=O)(=O)c1cccc(C(=O)OCc2cc(=O)n3nc(C)sc3n2)c1	CYP2C9 inh 55
CC1CCCC(C)N1C(=O)CSc1nnc(-c2c[nH]c3ccccc23)o1 (configuration not stated)	none
COc1ccc(N(CC(O)CN2CCCCC2)S(=O)(=O)c2ccc(C)cc2)cc1 (configuration not stated)	none
O=C(NCCCn1ccnc1)c1ccccc1NS(=O)(=O)c1ccc(F)c(F)c1	CYP2C9 inh 100, CYP2C19 inhib 99
N#Cc1cc2c(nc1SCc1ccccc1)CCC2	none (no result: CYP2C9 act, CYP2C19 act, CYP2C9 inh, CYP2C19 inhib)
Cc1cc(=O)n2[nH]c(-c3ccc(F)cc3)cc2n1	none
Cc1ccc(C)c2[nH]c(=O)c(CN(CCN3CCOCC3)Cc3nnnn3CC3CCCO3)cc12 (configuration not stated)	none
